Compound activity (PubChem)
A selection: hits, their analogues and other compounds. The true share with any hit is near 0.88%.
GCN5L2 inh – blocks human GCN5L2 histone acetyltransferase; 390,000 tested, 0.21% active; GCN5L2 HAT assay, ThioGlo1 CoA-SH fluorescence; AID 504327; Q92830; Potency, µM (titrated, usually from 58.9 µM), for inactives: at the top dose activity change, negative = inhibition, actives largely listed as inhibitors; note: % is set by controls: 0 for no effect and ±100 for the full control effect
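Free CoA generated was detected with ThioGlo1 (50uM) fluorescence at Ex340nm/Em540nm, read immediately and after 20 min at room temperature. Enzyme, 20 nM in HEPES pH 7.5 buffer, saw compounds 15 min before adding 75uM H3(1-25) peptide and 70uM acetyl-CoA.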
WRN inhibitor – WRN helicase (human) inhibition; Potency, µM (top dose mostly 114 µM), for inactives: at the top dose activity change, negative = inhibition, hits mostly inhibitors; Q14191; WRN helicase unwinding, fluorescent forked duplex, kinetic; AID 651768; 360,000 tested, 0.46% active; note: % is set by controls: 0 for no effect and ±100 for the full control effect; nearly all actives have a fitted effect of over 55% in size
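Primary qHTS, 1536-well format. 20 nM WRN + compound, 15 min RT; start with 100 nM forked fluorophore/quencher duplex, 2 mM ATP (final); kinetic read ex 525/em 598 nm.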
ERG-DNA inh – ERG Ets/DNA interaction inhibition. P11308. fluorescence polarization, His-ERG Ets domain / labelled DNA. Potency, µM (titrated, usually from 76.9 µM), for the others: at the highest dose FP activity, negative = inhibition, hits mostly inhibitors. 370,000 tested, 0.028% active; active = well fitted inhibition curve with a large enough effect in the polarisation, with a control signal flat; inconclusive = small, poorly fitted or top-dose-only effect, or effect the other way, or a change in a side signal; inactive = no such curve, though single readings can be large or run the other way; the % refers to the polarisation;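 note: polarization taken with two DNA probes labelled with fluorescein and Texas red; % of control where 0% means no effect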
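His-tagged ERG Ets domain (1 uM in the protein solution; 300mM KCl, 50mM Tris-HCl, 1mM EDTA, 1mM DTT, pH 7.5) received compound, then a probe mix of 5 nM fluorescein-DNA and 100nM Texas-615-DNA. Fluorescence polarization was read for both dyes.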
APEX1 inh – APE1 (human) endonuclease inhibition; P27695; recombinant APE1, TAMRA/BHQ-2 abasic DNA cleavage fluorescence; Potency, µM (titrated, usually from 65.8 µM), for inactives: top-dose activity change, negative = inhibition, actives largely listed as inhibitors; 350,000 tested, 0.35% active;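 note: plate controls were vehicle for no effect and reference inhibitor for full effect; nearly all actives have a fitted effect of over 55% in size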
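Step 1: APE1 (0.75 nM) with compound, 15 min RT. Step 2: add 50 nM fluorophore/quencher THF duplex. Step 3: three fluorescence reads 60 s apart (525/598 nm); read 3 minus read 1 = reaction progress.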
RECQ1 inh – RECQ1 (human) helicase inhibition; P46063; RECQ1 DNA unwinding, red fluorescence kinetic read; Potency, µM (highest dose often 57.3 µM), inactives show top-dose activity, negative = inhibition, actives largely listed as inhibitors; 240,000 tested, 0.54% active; AID 2549;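 note: plate controls were vehicle for no effect and no enzyme for full effect; nearly all actives have a fitted effect of over 30% in size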
Target sequence (P46063 whole entry, looked up): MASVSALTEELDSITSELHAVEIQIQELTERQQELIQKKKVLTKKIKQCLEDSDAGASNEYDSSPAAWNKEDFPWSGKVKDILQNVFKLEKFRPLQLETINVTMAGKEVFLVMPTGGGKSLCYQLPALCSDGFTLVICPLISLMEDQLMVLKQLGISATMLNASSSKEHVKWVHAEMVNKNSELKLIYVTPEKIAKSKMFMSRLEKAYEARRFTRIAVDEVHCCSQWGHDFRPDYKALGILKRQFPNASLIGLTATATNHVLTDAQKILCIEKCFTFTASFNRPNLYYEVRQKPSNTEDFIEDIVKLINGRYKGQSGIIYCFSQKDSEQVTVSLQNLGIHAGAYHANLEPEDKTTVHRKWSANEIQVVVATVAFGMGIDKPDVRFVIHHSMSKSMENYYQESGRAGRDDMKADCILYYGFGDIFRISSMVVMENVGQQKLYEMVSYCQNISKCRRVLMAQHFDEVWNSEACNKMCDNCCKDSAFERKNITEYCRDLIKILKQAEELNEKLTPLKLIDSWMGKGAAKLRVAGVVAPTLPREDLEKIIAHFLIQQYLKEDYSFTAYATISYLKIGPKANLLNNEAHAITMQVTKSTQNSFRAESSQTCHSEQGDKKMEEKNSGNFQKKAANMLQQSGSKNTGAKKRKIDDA
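RECQ1T1 50 nM; forked duplex (20 bp + 30-nt ss tails) 200 nM, ATP 2 mM final; pH 8.0, 2 mM MgCl2, 2.5 ug/ml poly(dI-dC); 15 min compound preincubation; discontinuous kinetic read over 2 h at RT.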
BLM helicase inh – blocks DNA unwinding by human BLM helicase. Potency, µM (doses to about 56.1 µM), without a hit: at the highest dose activity change, negative = inhibition, actives largely listed as inhibitors. AID 2528. 350,000 tested, 0.2% active. P54132. recombinant BLM DNA unwinding, fluorescence dequenching;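 note: plate controls were vehicle for no effect and no enzyme for full effect; nearly all actives have a fitted effect of over 35% in size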
The depositor's hits bear a star; i = inactive; u = inconclusive; x = no result shown; ! = not active in a repeat; [ ] = remark or other dose. Unless noted, calls come from the whole dose curve; as a rule, active = well fitted curve in the direction sought with a large enough effect; inconclusive = small, poorly fitted or top-dose-only effect, or another doubt; inactive = no such curve, though single readings can be large; an effect the other way counts as inactive or inconclusive. Potency is the fitted concentration of half-maximal effect.

SMILES | GCN5L2 inh | WRN inhibitor | ERG-DNA inh | APEX1 inh | RECQ1 inh | BLM helicase inh
Cc1nnc(SCC(=O)NCc2ccco2)[nH]c1=O | u | -24%[57.1 µM] | 3% | 25µM* | -18% | 10%
CCCOC(=O)c1c(-c2ccccc2)c(-c2ccccc2)nn(C)c1=O | -11% | x | -4% | x | x | 1%
COc1ccccc1NC(=O)c1cc2ccccc2o/c1=N\O | u | 100µM* | 0% | 0% | -13% | -20%
COc1cc(C(=O)Nc2c(C(=O)Nc3ccccc3F)oc3ccccc23)cc(OC)c1OC | -2% | x | -5% | x | x | -2%
COc1ccccc1NC(=O)Cn1c(O)c(N=NC(=O)c2ccccc2O)c2ccccc21 | -29% | -10%[11.6 µM] | 5% | 0% | i | 18µM*
COc1cccc(Cn2cnc3c(cnn3C(C)(C)C)c2=O)c1 | x | x | x | -6% | x | x
CCOc1ccc(N2C(=O)c3cccnc3C2Nc2ccc(Cl)cc2)cc1 (centres undefined) | -20% | -3% | -2% | -3% | -7% | -3%
Cc1ccc2c(Cl)c(Cc3ccccc3)c(=S)[nH]c2n1 | x | -15% | 14% | x | x | x
Cc1cc(O)c2c(c1O)C(=O)[C@]13C(=C2O)C(=O)[C@@H]2[C@@H](O)[C@H]1[C@@H]1[C@H](O)[C@H]3C(=O)C3=C(O)c4c(O)cc(C)c(O)c4C(=O)[C@]312 | u | 56µM* | 10% | 9.5µM* | x | x
O=C1C=CC(=O)N1c1ccc2ccccc2c1 | x | 50µM* | 10% | x | x | x
C=CCSSSCC=C | 22µM* | x | x | u | 3% | -4%
CCCCCCC(=O)N(O)C1CC(=O)N(c2ccc(Cl)cc2)C1=O (centres undefined) | -16% | 79µM* | 0% | -7% | 0% | -2%
Cc1cccc(N2C(=O)C=CC2=O)c1 | x | 45µM* | -2% | x | x | x
CC(C)(C)n1ncc2c(=O)n(Cc3ccc(F)c(C(F)(F)F)c3)cnc21 | x | x | x | -9% | x | x
O=C(N/N=C/c1ccccc1Cl)c1[nH]c2ccc(Br)cc2c1-c1ccccc1 | -10% | 25µM* | u | 2% | -3% | -2%
Cc1ccc(C2CC(=O)Oc3cc4c(cc32)OCO4)cc1 (centres undefined) | u | x | x | u | 32µM* | -18%[75.6 µM]
S=c1nc(-c2cc(Cl)ccc2Cl)[nH][nH]1 | 3.5µM* | -22% | -7% | 14% | -13% | 4%
CCOC(=O)N1CCN(c2nc(-c3cccc(OC)c3)cc(C(F)(F)F)n2)CC1 | -12% | -6% | 2% | -1% | -5% | -4%
CCCNC(=O)C1(C)CCN(C(=O)c2ccc3snnc3c2)C1 (centres undefined) | x | 0% | x | x | x | x
O=C(Nc1nc2nccc(-c3ccccc3)n2n1)c1ccc(F)cc1 | -2% | -11% | -1% | 4% | -3% | 1%
Cn1cc(-c2csc(C(O)c3ccc(F)c(F)c3)n2)cn1 (centres undefined) | x | 6%[57.1 µM] | x | x | x | x
C[n+]1ccc(/C=C/c2ccc3ccccc3c2)cc1 | 28µM* | x | x | -3% | 20% | x
Cc1nc2c(c(=O)n1CCC1=CCCCC1)c1nc3ccccc3nc1n2/N=C/c1ccco1 | -27% | u | 2% | u | 28µM* | -23%
CCOc1ccc(/C=C(/NC(=O)c2ccccc2Cl)C(=O)O)cc1 | -10% | -31% | 1% | 0% | 30% | -1%
CN(Cc1ccco1)c1cc(-c2ccoc2)ncn1 | 32µM* | x | x | u | -18% | 5%
SMILES | GCN5L2 inh | WRN inhibitor | ERG-DNA inh | APEX1 inh | RECQ1 inh | BLM helicase inh
O=C(O)c1cc2c(s1)-c1ccccc1CC2 | -2% | -36%[57.1 µM] | 16µM* | -2% | -8% | 0%
COCCn1c(N)c(S(=O)(=O)c2cccs2)c2nc3ccccc3nc21 | -16% | -8%[57.1 µM] | x | 0% | -13% | u
COc1ccc(CCNC(=O)c2c[nH]n3c(=O)c(Cc4ccccc4Cl)c(C)nc23)cc1OC | 28µM* | x | -1% | x | x | -4%
Cc1cc(NS(=O)(=O)c2ccc(NS(=O)(=O)c3ccc(Br)cc3)cc2)no1 | 3% | u | 1% | 3% | x | -3%
CCNc1ccccc(C(=O)/C=C/c2ccc3c(c2)OCO3)c1=O | -14% | 56µM* | -1% | -9% | u | -21%
O=c1cc(-c2ccc(O)c(O)c2)oc2cc(OC3OC(CO)C(O)C(O)C3O)cc(O)c12 (centres undefined) | x | x | x | u | 20µM* | -16%
O=C(Cn1sc2ccccc2c1=O)NC12CC3CC(CC(C3)C1)C2 | 14µM* | 40µM* | -2% | 3% | -12% | 0%
Cn1cccc1CC(=O)N/N=C/C=C/c1ccco1 | u | u | -1% | 6% | -3% | 25µM*
Cc1cc(C)cc(N(CC(=O)NC2CCCCC2)C(=O)c2ccc(C)s2)c1 | u | 0% | x | -1% | 3% | -4%
COc1ccc(-c2cc(C(F)(F)F)nc(NCc3ccco3)n2)cc1OC | 22µM* | -6% | 0% | -8% | -3% | -9%
Cc1ccc2c(c1)c1c(c(=O)n(-c3cccc(Cl)c3)c(=O)n1CC(=O)Nc1c(C)cccc1C)n2C | -6% | x | -2% | x | x | -2%
N#CC(C#N)=C1C=C2C=C(N3CCCCCC3)CCC2CC1 (centres undefined) | -8% | 15µM* | u | u | 28µM* | 13µM*
CCCCNC(=O)c1ccc(Cn2c(=S)[nH]c3c([nH]c4ccc(OC)cc43)c2=O)cc1 | 4% | -30% | -12% | 0% | -5% | 0%
Cc1ccc(Cn2c(CNS(=O)(=O)c3ccc(Cl)s3)nc3cccnc32)cc1 | 2% | x | 0% | x | x | 0%
COc1cc(CC(=O)O)ccc1O | -6% | 3% | 7% | -3% | -10% | 0%
O=C(NC1CC1)c1cc(-c2cccs2)on1 | x | x | x | 9% | x | x
